{
  "source": "ChEMBL document CHEMBL4513216",
  "about": "“Probing the Open Global Health Chemical Diversity Library for Multistage-Active Starting Points for Next-Generation Antimalarials” (ACS Infect Dis, 2020)",
  "note": "The campaign covered roughly 68,000 compounds. About 2,700 (4%) showed an effect of 50% or more. The sample holds strong results, similar compounds and a random draw of the others, so the mix is not that of the screen.",
  "data": [
    {"tested_on": "Plasmodium berghei", "assay": "Screen against P. berghei liver stage (PbLuc), transformed with Luciferase, at 2uM", "format": "functional, HepG2", "conditions": "tested at 2 uM", "units": {"INHIBITION": "%"}, "values": [
      {"smiles": "COCCNC(=O)[C@H]1CC[C@@H]2[C@@H](CCN2c2ncc(F)cn2)O1", "INHIBITION": 31.65},
      {"smiles": "CN1C(=O)CC(c2cnn(C)c2)C12CCN(C(=O)c1ccnnc1)CC2", "note": "(stereo not drawn)", "INHIBITION": -26.73},
      {"smiles": "O=C(N1CCCC1)N1CCOCC2(CCN(Cc3cccs3)C2)C1", "note": "(stereo not drawn)", "INHIBITION": 25.31},
      {"smiles": "CN(Cc1ccco1)C[C@H]1OC[C@@H]2CCN(Cc3nccs3)C[C@@H]21", "INHIBITION": -13.27},
      {"smiles": "CC1c2ccc(F)cc2CCN1C(=O)c1[nH]c(=O)[nH]c(=O)c1N", "note": "(stereo not drawn)", "INHIBITION": -36.67},
      {"smiles": "CN(Cc1cccc(F)c1)C(=O)CN1CCOC(Cn2cccn2)C1", "note": "(stereo not drawn)", "INHIBITION": 20.28},
      {"smiles": "CC(C)(C)C(=O)N1CCCC1(C(=O)N1CCCC1)c1cnccn1", "note": "(stereo not drawn)", "INHIBITION": 33.56},
      {"smiles": "N[C@@H]1CCN(Cc2ccccc2CS(=O)(=O)c2ccccc2)C[C@H]1O", "INHIBITION": 83.98},
      {"smiles": "Cc1ccc(CN2CCC3(CC2)CC(c2cccnc2)CO3)s1", "note": "(stereo not drawn)", "INHIBITION": 23.79},
      {"smiles": "O=C(CN1C(=O)c2ccccc2C1=O)N1CCOC2(CCOCC2)C1", "INHIBITION": 13.46},
      {"smiles": "c1ccc(NC[C@@H]2CCC[C@@H]3CN(Cc4csnn4)C[C@@H]32)nc1", "INHIBITION": 24.51},
      {"smiles": "Cc1ccccc1CN(CCN(C)C)Cc1ccc(C(=O)O)cc1", "INHIBITION": 34.07},
      {"smiles": "CNC(=O)c1cc(C)n(-c2cccc(OC)c2)c1C", "INHIBITION": 31.7},
      {"smiles": "CCN(CC1CCCO1)C(=O)Nc1ccc(F)cc1OC", "note": "(stereo not drawn)", "INHIBITION": 22.1},
      {"smiles": "O=S(=O)(C1CC1)N1C[C@H]2CCC[C@@]2(COc2ccccn2)C1", "INHIBITION": -3.87},
      {"smiles": "CC(NCC1CCN(CCO)CC1)c1ccc(C(F)(F)F)cc1", "note": "(stereo not drawn)", "INHIBITION": 55.39},
      {"smiles": "Cn1ncc2c1C(COCC1CC1)CN(Cc1nccs1)C2", "note": "(stereo not drawn)", "INHIBITION": -44.9},
      {"smiles": "CN(Cc1noc(C2CC2)n1)C1CCN(CCc2cccs2)C1", "note": "(stereo not drawn)", "INHIBITION": 30.88},
      {"smiles": "CN(C)CCN1CCC2(CCN(C(=O)c3cccnc3)CC2)C1=O", "INHIBITION": 6.66},
      {"smiles": "CC(C)(C)c1csc(CNC(=O)C2NCCc3[nH]cnc32)n1", "note": "(stereo not drawn)", "INHIBITION": 12.08},
      {"smiles": "COc1cccc(-c2n[nH]cc2-c2nc(CC3CCN(C)CC3)no2)c1", "INHIBITION": 38.67},
      {"smiles": "CNC(=O)c1sccc1N(C)S(=O)(=O)c1ccc(Cl)cc1", "INHIBITION": 1.37},
      {"smiles": "CC(C)C1CN(C(=O)c2ccc3nccnc3c2)CCS1", "note": "(stereo not drawn)", "INHIBITION": 43.29},
      {"smiles": "Cc1cccc(COC[C@H]2CC[C@H]3[C@H](CCN3Cc3ccco3)O2)n1", "INHIBITION": -22.82},
      {"smiles": "Cc1nn(C)c(N2CCOCC2)c1CNCc1ccccc1CO", "INHIBITION": 50.18},
      {"smiles": "CC(=O)N[C@@H]1CN(C(=O)CC2CC2)C[C@H]1O", "INHIBITION": 53.16},
      {"smiles": "Cc1c(C)n2c(SCC(=O)N3CCOCC3)nnc2[nH]c1=O", "INHIBITION": 33.59},
      {"smiles": "COCC(=O)NCc1cccc(OCCN(C)C2CCOCC2)c1", "INHIBITION": 6.07},
      {"smiles": "CCOC(=O)c1cnn(-c2cc(Oc3cccc(C)c3)ncn2)c1N", "INHIBITION": -58.53},
      {"smiles": "Cc1ccc(C2c3c(n[nH]c3C)N=C3COC(=O)C32)cc1C", "note": "(stereo not drawn)", "INHIBITION": 28.23},
      {"smiles": "c1ccc(-c2nc(CN3CCOC(Cn4cccn4)C3)co2)cc1", "note": "(stereo not drawn)", "INHIBITION": 62.13},
      {"smiles": "Cc1cccc(N2CCCC3(C2)CN(S(C)(=O)=O)CCO3)c1", "note": "(stereo not drawn)", "INHIBITION": -51.66},
      {"smiles": "CC(C)(C)OC(=O)NCCNC(=O)c1ccc2cc[nH]c2c1", "INHIBITION": 13.72},
      {"smiles": "O=c1c2sccc2nc2n1CCN(Cc1ccc(F)c(F)c1)CC2", "INHIBITION": 15.72},
      {"smiles": "CC(C)CN1CC2(CCN(C(=O)c3nc4ncccn4n3)CC2)CC1=O", "INHIBITION": -47.52},
      {"smiles": "COCc1cn(CC2CCN(Cc3nc(C)c[nH]3)CC2)nn1", "INHIBITION": -37.15},
      {"smiles": "CCCN(CC(F)F)c1cc(COC)nc2ncnn12", "INHIBITION": -6.73},
      {"smiles": "Cc1ccc(C(=O)NCCNC(=O)c2cncnc2C(C)C)cc1F", "INHIBITION": 57.34},
      {"smiles": "Cc1nc(-c2ccco2)ccc1C(=O)NCCCN1CCOCC1", "INHIBITION": -48.23},
      {"smiles": "CCn1c(-c2ccccc2)nn(CC(=O)NCCc2ccc(C)s2)c1=O", "INHIBITION": 47.25},
      {"smiles": "O=C(NCCCN1CCN(c2ncccn2)CC1)Nc1ccccn1", "INHIBITION": 7.62},
      {"smiles": "Cc1cnn(CC2CCCCN2C(=O)c2csc(C)n2)c1", "note": "(stereo not drawn)", "INHIBITION": 53.58},
      {"smiles": "CS(=O)(=O)CCNC1CCCN(Cc2noc(C3CC3)n2)C1", "note": "(stereo not drawn)", "INHIBITION": 33.52},
      {"smiles": "CN(C)Cc1nn(C)c2c1CCN(C(=O)CC1CC1)C2", "INHIBITION": -1.31},
      {"smiles": "CC(C)c1noc(CCCC(=O)N2CCN(C)CC2c2ccccc2)n1", "note": "(stereo not drawn)", "INHIBITION": 14.63},
      {"smiles": "CC(=O)N1CCCN(C(=O)CN(C)c2ccc(Cl)cn2)CC1", "INHIBITION": 12.29},
      {"smiles": "COc1ccc(CCN2CC(NCc3ncc[nH]3)CC2=O)cc1", "note": "(stereo not drawn)", "INHIBITION": 45.41},
      {"smiles": "O=C(CCO)N[C@H]1CN(CC2CCC2)C[C@@H]1c1ccccc1", "INHIBITION": 75.86},
      {"smiles": "Cc1cc(C(=O)NCc2cccnc2OC(C)C)no1", "INHIBITION": 51.19},
      {"smiles": "CN1CCN(c2cnn(CCn3cccn3)c(=O)c2)CC1", "INHIBITION": 26.14},
      {"smiles": "Cc1nnc(CNC(=O)[C@@H]2C[C@H](NC(=O)C(C)(C)C)CN2C)[nH]1", "INHIBITION": -4.77},
      {"smiles": "CCN1CC2(CC1=O)CN(Cc1ccccn1)CCN(C(C)=O)C2", "note": "(stereo not drawn)", "INHIBITION": 28.2},
      {"smiles": "CC(C)(C)c1cnc(CN2CCCCC2Cn2cccn2)o1", "note": "(stereo not drawn)", "INHIBITION": -23.94}
    ]}
  ]
}
